# Screening results from PubChem BioAssay.
# Most compounds without a hit are left out; they make up all but 1.1% or so of the library.
# MOR-DOR ag-1: agonists of human mu-delta opioid receptor heterodimerization. P35372+P41143. cells, OPRM1-OPRD1 heterodimerization, luminescence. activation, % at 9.3 µM. 340,000 tested, 0.3% active;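 note: 0% = vehicle-treated cells and 100% = reference agonist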
# MOR-DOR inv ag: inverse agonists of human mu-delta opioid receptor heterodimerization; cell-based MOR-DOR heterodimer luminescence, inverse agonism; inhibition, % at 9.3 µM; 340,000 tested, 0.21% active; AID 504357; in the data active = inhibition above about 22%, passing the limit was not always enough;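 note: 0% = cells with DMSO and 100% = wells without cells with DMSO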
# HTR5A ag: HTR5A agonism, opioid heterodimer counter-screen; HTR5A agonist assay, luminescence, cell-based; activation, % at 9.3 µM; 340,000 tested, 0.61% active; AID 504692; in the data active = activation mostly above about 9.5%, no sharp cut-off; inactive = mostly below about 7.6%;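 note: 0% = cells with vehicle only and 100% = reference agonist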
# Target sequence (P47898 whole entry, looked up): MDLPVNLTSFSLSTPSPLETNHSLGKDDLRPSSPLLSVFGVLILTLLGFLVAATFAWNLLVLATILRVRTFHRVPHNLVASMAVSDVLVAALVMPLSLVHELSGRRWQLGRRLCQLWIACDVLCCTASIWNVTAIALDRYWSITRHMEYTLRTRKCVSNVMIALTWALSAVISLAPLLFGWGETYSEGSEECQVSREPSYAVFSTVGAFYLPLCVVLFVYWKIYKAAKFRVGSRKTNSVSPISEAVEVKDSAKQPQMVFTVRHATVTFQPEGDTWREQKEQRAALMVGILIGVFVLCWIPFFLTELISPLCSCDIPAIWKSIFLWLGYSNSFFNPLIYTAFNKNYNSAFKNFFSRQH
# HTR5A inv ctr: counter-screen for OPRM1-OPRD1 inverse agonists: human HTR5A inverse agonism; HTR5A cell line, luminescence; inhibition, % at 9.3 µM; 340,000 tested, 0.083% active; AID 504634; in the data active = inhibition mostly above about 23%, no sharp cut-off; inactive = mostly below about 18%;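 note: 0% = cells with DMSO and 100% = no-cell wells with DMSO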
# MOR-DOR ag-2: promotes OPRM1-OPRD1 heterodimerization in HTR5A counter-screen; shares compounds with HTR5A ag; U2OS counter-screen cells, complementation luminescence, 3 h; activation, % at 9.3 µM; 800 tested, 13% active; AID 504913
# HTR5A ag conf: HTR5A (human) agonism, confirmation | shares compounds with HTR5A ag | HTR5A agonist cell assay, luminescence | activation, % at 9.3 µM | 800 tested, 17% active; in the data active = activation above about 17%;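 note: 0% = cells with vehicle only and 100% = full reference agonist response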
# * hit, by the source's call; nt = not tested or not shown; ! = not active in a repeat. Cut-off read from the data, not from the text of the source, unless noted: active = activation above about 18%; inactive = the rest.
SMILES,MOR-DOR ag-1,MOR-DOR inv ag,HTR5A ag,HTR5A inv ctr,MOR-DOR ag-2,HTR5A ag conf
COC(=O)CCCC1=CC2=C(c3ccccc3)C(=O)C(C)(OC(=O)C3CCCC3)C(=O)C2=CN1CCc1c[nH]c2ccccc12 (stereo unspecified),1,-6,15*,-12,2,8
COc1ccc(N2CCN(C(=O)CNC(=O)c3cccc(Br)c3)CC2)cc1,-2,13,1,-5,nt,nt
Cc1cc(C)cc(OCC(=O)Nc2nc(-c3ccccn3)cs2)c1,2,-11,21*,-30,0,64*
O=C(CSc1n[nH]c(-c2ccco2)n1)Nc1sc2c(c1C(=O)Nc1ccccc1)CCCC2,1,-6,18*,-30,3,4
COc1ccc(C/C(N)=N/OC(=O)c2ccc(Cl)cc2)cc1,3,-14,7,-18,nt,nt
COc1ccc(NC(=O)CSc2nc3ccccc3c(=O)[nH]2)cc1S(N)(=O)=O,-3,13,21*,-50,0,6
CCC(c1nnc(SCC(=O)NC2CCCCC2)n1Cc1ccccc1)N(C)C (stereo unspecified),0,-2,-2,4,nt,nt
Cn1cc(CN2CCC(C(=O)Nc3ccc(Oc4ccccc4F)cc3)CC2)cn1,0,-1,-2,7,nt,nt
COc1ccc(NC(=O)Cc2nnc(SCC(=O)c3ccc(F)cc3)n2C)cc1,-3,15,1,-18,nt,nt
CC1CCN(CC(=O)N(C)c2c(N)n(Cc3ccccc3)c(=O)[nH]c2=O)CC1,1,-5,-1,-12,nt,nt
CCCCCCOc1ccc(NC(=O)CC2C(=O)N(CC)C(=S)N2Cc2ccco2)cc1 (stereo unspecified),3,-16,15*,-34,-1,-9
O=C1NCCCCC1NS(=O)(=O)c1cccc(C(F)(F)F)c1 (stereo unspecified),-3,14,-1,5,nt,nt
CC(C)c1ccc(NC(=S)NC2CCCCCC2)cc1,4,-20,16*,-43,27*,4
O=C(CN(Cc1ccc(F)cc1)C(=O)CCC(=O)Nc1ccccn1)NCc1ccc(F)cc1,-2,13,2,-5,nt,nt
COc1ccc(S(=O)(=O)N/N=C\c2ccc3c(c2)OCO3)cc1,0,1,7,-36,nt,nt
Cc1ccc2c(c1)Oc1ccc(NC(=O)CCl)cc1C(=O)N2,-3,14,15*,-18,2,4
CSCCC(NC(=O)c1ccccc1Br)C(=O)NNC(=O)C1COc2ccccc2O1 (stereo unspecified),-2,12,-2,8,nt,nt
COc1cc(C(=O)Nc2ccc(S(=O)(=O)N3CCCCC3)cc2)ccc1OCC(=O)N1CCOCC1,-2,7,0,-8,nt,nt
COC(=O)CCC(=O)OC1(C)C(=O)C2=CN(CCc3c[nH]c4ccccc34)C(c3ccc(OC)cc3)=CC2=C(Br)C1=O (stereo unspecified),5,-27,38*,-98,86*,2
CC(=O)N1CCN(C(=O)C(Cc2c[nH]c3ccccc23)NC(=O)c2ccccc2Cl)CC1 (stereo unspecified),-2,9,-1,3,nt,nt
Cc1ccc(C)c(C(=O)COC(=O)CNS(=O)(=O)c2ccccc2)c1,0,-1,0,0,nt,nt
CN1C[C@H](C(=O)N[C@]2(C)O[C@@]3(O)[C@@H]4CCCN4C(=O)[C@H](Cc4ccccc4)N3C2=O)CC2c3cccc4[nH]cc(c34)C[C@H]21 (stereo partly specified),1,-3,45*,-162,-2,48*!
Cc1cccc(-c2nnc(SCC(=O)c3ccc(O)cc3O)n2C)c1,0,3,-2,6,nt,nt
CN1CCc2c(sc(NC(=O)C3COc4ccccc4O3)c2C(N)=O)C1 (stereo unspecified),-2,11,17*,-69,0,52*
O=C(NCc1ccco1)c1cc2cc(Br)ccc2o1,1,-2,-5,14,nt,nt
SMILES,MOR-DOR ag-1,MOR-DOR inv ag,HTR5A ag,HTR5A inv ctr,MOR-DOR ag-2,HTR5A ag conf
CCc1ccc2[nH]c(=O)c(CN(Cc3ccc4c(c3)OCO4)Cc3nnnn3C3CCCC3)cc2c1,8,-48,19*,3,6,2
Cc1ccc2c(c1)S(=O)(=O)N(C)C(c1ccccc1)=C2,6,-30,-2,6,nt,nt
Cc1nnc(SCc2ccc(C(=O)O)cc2)s1,-2,9,16*,-18,2,2
Brc1ccccc1/C=N/Nc1ccc2ccccc2n1,2,-10,-2,-12,nt,nt
C[C@H](CO)N1C[C@H](C)[C@@H](CN(C)S(=O)(=O)c2ccccc2)Oc2c(NC(=O)c3ccncc3)cccc2C1=O,0,-2,1,21,nt,nt
CCn1c(=O)c(C(=O)Nc2ncccc2C)c(O)c2ccccc21,-1,7,16*,-43,3,10
CN1CCN(S(=O)(=O)c2ccc(NC(=O)Nc3cccc(Cl)c3)cc2)CC1,6,-33,17*,-89,8,7
CCc1ccc(-c2cc(C(=O)Nc3ccc(S(=O)(=O)NC(C)=O)cc3)c3ccccc3n2)cc1,-2,12,21*,-51,10,-3
CC1CN(S(=O)(=O)c2ccc(C(=O)N3CCc4ccccc43)cc2)CC(C)O1 (stereo unspecified),-1,5,-6,16,nt,nt
O=S(=O)(NNc1ncc(C(F)(F)F)cc1Cl)c1ccc(F)cc1F,2,-9,11,-28,nt,nt
Cc1ccc(CNC(=O)/C=C/c2c(Cl)cccc2Cl)cc1,0,-2,1,-5,nt,nt
CNC(=O)c1sc(-c2ccccc2)nc1C,-1,3,1,24,nt,nt
O=C(c1ccco1)N1CCN(C(=O)c2ccccc2OCc2ccccc2)CC1,0,1,-3,13,nt,nt
CC(C)c1ccc(NC(=O)C2CCCCN2S(=O)(=O)c2ccccc2)cc1 (stereo unspecified),2,-8,5,-12,nt,nt
COc1cccc(-c2sc3ccccc3c2-c2ccc(OCCN3CCCCC3)cc2)c1,7,-37,17*,-75,10,6
Cc1ccc(OCCn2c(CCNC(=O)C(C)C)nc3ccccc32)cc1,-2,13,20*,-55,5,11
Cn1c(N/N=C2\CCCc3ccccc32)nc2c1c(=O)n(Cc1ccc(F)cc1)c(=O)n2C,1,-6,15*,-17,0,12
c1ccc(CCNC2=NCCCS2)cc1,-2,13,20*,-54,2,0
N/C(=N\OC(=O)c1ccc(Cl)cc1Cl)c1cccnc1,9,-63,-1,2,nt,nt
OC(CN1CCN(c2cccc(Cl)c2)CC1)c1ccc(F)cc1 (stereo unspecified),7,-32,19*,-72,7,27*
COc1ccc2ccc(O)c(CN(C)CC(=O)Nc3ccccc3C(F)(F)F)c2c1,9,-62,7,-25,nt,nt
CS(=O)(=O)N1CCCC(C(=O)NCc2ccc(F)cc2)C1 (stereo unspecified),0,0,16*,-21,17,8
CN(CC(=O)Nc1cccc(F)c1)C(=O)C1(c2ccccc2)CC1,-3,11,14*,-7,3,-1
CCOC(=O)c1cc(C(=O)c2cccs2)n2ccc(C(C)=O)cc12,-3,14,20*,-55,3,-2
